Assay results: the supplement of paper PMC7366291
Counter-ions that a name gives are not always drawn. ± gives the standard deviation or the standard deviation of the averaged measurements.

Tests used:
Settings in all cases: 25 µM; exposure: 24-48 hpf
[1] = test system: Danio rerio Tg(wt1b:EGFP) embryo, pronephros; assay: glomerular separation, fold change vs DMSO control; higher = glomeruli further apart (abnormal)
How it was run: (§1)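 Dechorionated Tg(wt1b:EGFP) zebrafish embryos were exposed to 25 μM compound in 0.5% DMSO, HEPES-buffered E3 with 0.003% PTU, from 24 to 48 hpf at 28.5°C. Pronephroi were imaged dorsally in agarose-filled 96-well plates (470 nm, 10 z-slices). On maximum projections, 16 reference points were set manually in Fiji and a macro computed distances and angles. Values more than 2 SD from the feature mean were excluded. Each feature is a fold change relative to the mean of same-day DMSO controls.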

[2] = test system: Danio rerio Tg(wt1b:EGFP) embryo, pronephros; assay: glomerular width (mean of left and right), fold change vs DMSO control; higher = wider glomerulus
How it was run: as §1

[3] = test system: Danio rerio Tg(wt1b:EGFP) embryo, pronephros; assay: fraction of imaged embryos annotated as normal kidney; higher = less nephrotoxic; extreme values may be limits of the assay
How it was run: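 The read-out is the proportion of embryos in each treatment manually annotated as normal-kidney. Exposure ran from 24 to 48 hpf at 28.5°C in 12-well plates, using dechorionated Tg(wt1b:EGFP) zebrafish embryos in 5 mM HEPES-buffered E3 with 0.003% PTU, 0.5% DMSO and 25 μM compound. For imaging, larvae were anaesthetised with tricaine, positioned dorsally in agarose-filled 96-well plates and captured by widefield fluorescence (470 nm, 10 z-slices), with scoring done on maximum projections.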

[4] = test system: Danio rerio Tg(wt1b:EGFP) embryo, pronephros; assay: pronephric angle neck segment to proximal convoluted tubule (mean of left and right), fold change vs DMSO control; higher = larger pronephric angle
How it was run: as §1

Compound	glomerular separation [1]	glomerular width [2]	fraction of imaged embryos annotated as normal kidney [3]	pronephric angle neck segment [4]
CCOC(=O)c1ccc(OC(=O)CCCCCNC(=N)N)cc1 [Gabexate mesilate]	0.986 ± 0.37	0.986 ± 0.011	0.8	0.961 ± 0.013
CN(C)C/C=C(/c1ccc(Br)cc1)c1cccnc1 [Zimelidine dihydrochloride monohydrate]	0.758 ± 0.25	0.9778 ± 0.0056	0.75	0.971 ± 0.055
CNCCCC12CCC(c3ccccc31)c1ccccc12 [Maprotiline hydrochloride]	1.28 ± 0.49	0.992 ± 0.049	0.909	1.1 ± 0.058
Nc1ccc(S(N)(=O)=O)cc1 [Sulfanilamide]	0.646 ± 0.14	1 ± 0.063	0.833	0.996 ± 0.0089
CC(C)(Sc1cc(C(C)(C)C)c(O)c(C(C)(C)C)c1)Sc1cc(C(C)(C)C)c(O)c(C(C)(C)C)c1 [Probucol]	0.815 ± 0.18	0.925 ± 0.06	1	0.928 ± 0.023
COCCOC(=O)C1=C(C)NC(C)=C(C(=O)OC(C)C)C1c1cccc([N+](=O)[O-])c1 (stereo not given) [Nimodipine]	1.64 ± 1.1	0.786 ± 0.066	0.5	0.954 ± 0.049
O=c1n(CCCN2CCN(c3cccc(Cl)c3)CC2)nc2ccccn12 [Trazodone hydrochloride]	1.2 ± 0.34	0.97 ± 0.015	1	0.997 ± 0.0034
CCCCCCCN(CC)CCCC(O)c1ccc(NS(C)(=O)=O)cc1 (stereo not given) [Ibutilide fumarate]	0.897 ± 0.24	1.0672 ± 0.00094	1	0.961 ± 0.086
O=C1[C@H](CC[C@H](O)c2ccc(F)cc2)[C@@H](c2ccc(O)cc2)N1c1ccc(F)cc1 [Ezetimibe]	1.28 ± 0.36	1.01 ± 0.015	0.75	0.992 ± 0.059
CC[C@@H]1C(=O)OC[C@@H]1Cc1cncn1C [Pilocarpine nitrate]	1.19 ± 0.19	1.04 ± 0.051	0.667	1.02 ± 0.021
